Source: PubChem BioAssay
For some assays here: Results with a measured potency or affinity are listed apart. The source made the active and inactive calls.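 Rule for the calls, unless noted: active = fitted half-maximal concentration within 10 nM to 100 µM, steepness 0.5 to 2, significant signal drop, low assay interference; inactive = the rest.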

What was measured:
[1] = target: Cell division control protein 42 homolog (Homo sapiens) (UniProt P60953); experiment: inhibition of fluorescent GTP binding to constitutively active Cdc42 – biochemical, multiplex bead flow cytometry, Bodipy-FL-GTP, dose response (AID 1333;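 active = fitted half-maximal concentration within the tested dose range, moderate curve steepness, a statistically real signal drop, and little compound fluorescence or tag-binding interference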); conditions: bead-based flow cytometry; series mostly up to 100 µM
[2] = target: Cell division control protein 42 homolog (Homo sapiens) (UniProt P60953); experiment: inhibition of fluorescent GTP binding to wildtype Cdc42 – biochemical, multiplex bead flow cytometry, Bodipy-FL-GTP, dose response (AID 1334;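 active = fitted half-maximal concentration within the tested range, moderate curve steepness, significant signal drop, and little compound fluorescence or bead-linkage interference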); conditions: bead-based flow cytometry, Bodipy-FL-GTP binding to GST-Cdc42; at 100 µM (top of the series) unless noted
[3] = target: GTPase HRas (Homo sapiens) (UniProt P01112); experiment: Ras wt fluorescent GTP loading blockade – biochemical, wildtype, multiplex bead flow cytometry, dose response (AID 1335); conditions: bead-based flow cytometry, Bodipy-GTP binding to GST-Ras; at 100 µM (top of the series) unless noted
[4] = test system: Ras-related protein Rab-7a (dog), GTP binding; experiment: blockers of fluorescent GTP binding to Rab7 – biochemical, wildtype, multiplex bead flow cytometry, dose response (AID 1336; call rule not given here); conditions: bead-based flow cytometry; series mostly up to 100 µM
[5] = target: Ras-related C3 botulinum toxin substrate 1 (Homo sapiens) (UniProt P63000); experiment: inhibition of wildtype Rac1 nucleotide loading – biochemical, multiplex bead flow cytometry, dose response (AID 1340;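 active = dose curve with midpoint inside tested range, moderate steepness, plateau gap beyond fit error, low compound glow and bead-link interference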); conditions: GST-Rac1 beads, Bodipy-FL-GTP binding; at 100 µM (top of the series) unless noted
[6] = target: GTPase HRas (Homo sapiens) (UniProt P01112); experiment: blockade of GTP loading onto mutant Ras – biochemical, activated mutant, multiplex bead flow cytometry, dose response (AID 1341;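 active = dose-response curve with midpoint inside the tested range, moderate steepness, significant amplitude and little compound fluorescence or bead-attachment interference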;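 note: GST-tagged constitutively activated Ras mutant immobilized on beads and multiplexed with other GTPases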); conditions: bead-based flow cytometry, Bodipy-FL-GTP binding; series mostly up to 100 µM

Sequence of Cell division control protein 42 homolog (Homo sapiens) (P60953 whole entry, looked up): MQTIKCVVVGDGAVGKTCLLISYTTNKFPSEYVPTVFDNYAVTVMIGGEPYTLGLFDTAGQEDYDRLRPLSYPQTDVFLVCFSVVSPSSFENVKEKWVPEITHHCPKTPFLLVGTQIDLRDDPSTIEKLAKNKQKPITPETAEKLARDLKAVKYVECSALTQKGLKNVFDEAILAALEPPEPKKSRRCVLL
Sequence of GTPase HRas (Homo sapiens) (P01112 whole entry, looked up): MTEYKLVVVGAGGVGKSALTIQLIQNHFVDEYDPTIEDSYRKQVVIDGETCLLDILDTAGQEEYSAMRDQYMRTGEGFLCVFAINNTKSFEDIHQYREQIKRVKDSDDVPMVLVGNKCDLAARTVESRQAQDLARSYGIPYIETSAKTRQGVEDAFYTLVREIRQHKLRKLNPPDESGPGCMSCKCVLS

| SMILES | outcome [1] | fluorescence, percent of control (lower = inhibition) [2] [%] | GTP binding, percent of control [3] [%] | outcome [4] | GTP binding signal, raw median fluorescence (lower = inhibition) (MCF (arbitrary fluorescence units)) [5] | outcome [6] |
| --- | --- | --- | --- | --- | --- | --- |
| Cc1cccc(NCc2ccc(O)c3ncccc23)c1C | inactive | 39.8 | 84.4 | inactive | 259 | inactive |
| COc1ccccc1CCNCc1ccc(C(=O)O)s1 | inactive | 63 | 88.4 | inactive | 34.1 | inactive |
| COc1cccc(CNCc2sc(C(=O)O)cc2C)c1OC | inactive | 61.7 | 80.7 | inactive | 35 | inactive |
| Cc1cc(C(F)F)n2nc(C(=O)Nc3ccc(S(=O)(=O)NC45CC6CC(CC(C6)C4)C5)cc3)nc2n1 | inactive | 35 | 82.9 | inactive | 254 | inactive |
| Cc1nn(-c2ccc(F)cc2)c(Cl)c1/C=C(\CCC(=O)O)c1nc2ccccc2s1 | inactive | 64.7 | 53.6 | inactive | 164 | inactive |
| O=C(NCc1cccs1)c1cccn2c(=O)c3sccc3nc12 | inactive | 32.6 | 69.2 | inactive | 138 | inactive |
| Cn1c(=O)c2c(nc(N3CCc4ccccc4C3)n2C)n(C)c1=O | inactive | 36.7 | 76.9 | inactive | 193 | inactive |
| Cc1cccc(C)c1CNc1ncccc1C(=O)O | inactive | 59 | 215 | inactive | 56.4 | inactive |
| CCC(=O)N=C1SC2CS(=O)(=O)CC2N1c1cccc(OC)c1 (stereo unspecified) | inactive | 89 | 162 | inactive | 180 | inactive |
| N#Cc1c(-c2cccc(Br)c2)cc(-c2ccco2)[nH]c1=O | inactive | 23.1 | 58.9 | inactive | 182 | inactive |
| COc1cc(/C=N/NC(=S)Nc2cccnc2)cc(OC)c1O | inactive | 31.8 | 72 | inactive | 163 | inactive |
| O=C(CSc1ccc2nnc(-c3cccc(F)c3)n2n1)N1CCCc2ccccc21 | inactive | 37.7 | 83 | inactive | 209 | inactive |
| CC(=O)c1c(C)[nH]c(C(=O)N2CCc3ccccc3C2)c1C | inactive | 107 | 192 | inactive |  |  |
| O=C(O)c1cc(-c2ccc(/C=C3\NC(=O)N(c4ccc(Cl)cc4)C3=O)o2)ccc1Cl | inactive | 25.6 | 66.3 | inactive | 160 | inactive |
| CC(C)Cc1csc(NC(=O)c2ccccc2Cl)c1C(=O)O | inactive | 29.8 | 74.3 | inactive | 214 |  |
| COc1cccc(/C=N/Nc2nn3cnnc3c3ccccc23)c1O | inactive | 35.9 | 44.6 | inactive | 126 | inactive |
| O=C(CN1C(=O)C2C3c4ccccc4C(c4ccccc43)C2C1=O)Nc1cccc(C(=O)O)c1 (stereo unspecified) | inactive | 46.1 | 58.8 | inactive | 165 | inactive |
| COc1ccc(-n2c(C)cc(/C=C3/SC(=S)N(C)C3=O)c2C)cc1 | inactive | 76.1 | 85.8 | inactive | 0 | inactive |
| CC1CN(C(=O)c2cccc(S(=O)(=O)Nc3cc(Cl)ccc3Cl)c2)CC(C)O1 (stereo unspecified) | inactive | 26.5 | 65.8 | inactive | 168 | inactive |
| Cc1ccc(C(=O)c2ccccc2C(=O)O)cc1 | inactive | 67.4 | 89.9 | inactive | 38.5 | inactive |

| SMILES | outcome [1] | fluorescence, percent of control (lower = inhibition) [2] [%] | GTP binding, percent of control [3] [%] | outcome [4] | GTP binding signal, raw median fluorescence (lower = inhibition) (MCF (arbitrary fluorescence units)) [5] | outcome [6] |
| --- | --- | --- | --- | --- | --- | --- |
| COc1ccc(C(=O)c2c(O)cc(-c3ccc(OC)cc3)oc2=O)cc1 | inactive | 52.9 | 70.9 | inactive | 249 |  |
| COc1cc(Cl)c(C)cc1NCc1sc(C(=O)O)cc1C | inactive | 58.6 | 82 | inactive | 29.9 | inactive |
| COc1cc(/C=N/Nc2ccc(S(N)(=O)=O)cc2)cc(OC)c1OC | inactive | 31.7 | 75.4 | inactive | 175 | inactive |
| O=C(O)c1cccc(Oc2ccc([N+](=O)[O-])cc2)c1 | inactive | 62.7 | 61.7 | inactive | 0 | inactive |
| CCN(CC)c1ccc(/C=N/OCC(=O)Nc2cccc(C)c2)cc1 | inactive | 65.3 | 74.6 | inactive | 0 | inactive |
| CCOc1ccc2nc(NC(=O)CSc3nc(-c4ccccc4)c(C#N)c(=O)[nH]3)sc2c1 | inactive | 25.1 | 70 | inactive | 240 | inactive |
| O=C(CCc1ccc(S(=O)(=O)NCCc2ccccc2)cc1)Nc1ccc2c(c1)OCO2 | inactive | 52.3 | 67.2 | inactive | 212 | inactive |
| Cc1ccc(-c2csc3nc4c5ccccc5c(NCCCN5CCOCC5)nn4c(=O)c23)cc1 | inactive | 32 | 68.7 | inactive | 176 | inactive |
| O=c1[nH]c(N/N=C/c2ccc(O)cc2)nc2ccccc12 | inactive | 31.4 | 71 | inactive | 259 | inactive |
| CCCN1C(=O)/C(=C\C=C2\N(CC)c3ccccc3C2(C)C)SC1=S | inactive | 104 | 140 | inactive | 307 | inactive |
| COc1ccccc1Oc1ccccc1C(=O)O | inactive | 100 | 239 | inactive | 271 | inactive |
| Cc1ccc(S(=O)(=O)c2cc3c(=O)n4ccccc4nc3n(C)c2=N)cc1 | inactive | 31.2 | 65.8 | inactive | 158 | inactive |
| Cc1ccc(N=Nc2c(N)[nH]n3c(=O)c4c(nc23)CCCC4)cc1 | inactive | 31.3 | 72.8 | inactive | 166 | inactive |
| Cc1cccc(CNCc2sc(C(=O)O)cc2C)c1 | inactive | 54.2 | 77.2 | inactive | 31.9 | inactive |
| O=C(CSc1nnc2c(n1)[nH]c1ccccc12)Nc1ccc(S(=O)(=O)Nc2ncccn2)cc1 | inactive | 33.3 | 72.8 | inactive | 148 | inactive |
| Cc1cc(Cl)ccc1OCC(=O)OCC(=O)Nc1ccc(F)c([N+](=O)[O-])c1 | inactive | 53 | 70.9 | inactive | 0 | inactive |
| Cc1ccc(Nc2cc(C(=O)O)c3ccccc3n2)c(C)c1 | inactive | 60.5 | 83.7 | inactive | 33.1 | inactive |
| Cc1cc2nc3c(=O)n(C4CCCCC4)c(=O)[nH]c3nc2cc1N | inactive | 42.7 | 53.2 | inactive | 146 | inactive |
| CCN(CC)c1ccc(-c2nn3c(-c4cccnc4)nnc3s2)cc1 | inactive | 72.7 | 46.9 | inactive | 126 | inactive |
| c1ccc(C2=Nn3c(nnc3-c3ccco3)SC2)cc1 | inactive | 34 | 81.7 | inactive | 183 | inactive |

| SMILES | outcome [1] | fluorescence, percent of control (lower = inhibition) [2] [%] | GTP binding, percent of control [3] [%] | outcome [4] | GTP binding signal, raw median fluorescence (lower = inhibition) (MCF (arbitrary fluorescence units)) [5] | outcome [6] |
| --- | --- | --- | --- | --- | --- | --- |
| N#CCc1c(C#N)c(N)nc(N2CCN(C=O)CC2)c1C#N | inactive | 33.7 | 75.4 | inactive | 170 | inactive |
| COc1cc(/C=N/NC(=O)CSc2n[nH]c(=O)[nH]c2=O)cc(OC)c1O | inactive | 36 | 78.9 | inactive | 178 | inactive |
| Nc1nonc1-c1nc2ccccc2n1CC(=O)N/N=C/c1ccc(-c2ccccc2C(=O)O)o1 | inactive | 30.6 | 68.4 | inactive | 133 | inactive |
| Cc1cc(C)cc(C(=O)N(NC(=O)Nc2ccc(Cl)cc2)C(C)(C)C)c1 | inactive | 94.9 | 150 | inactive | 186 | inactive |
| Cn1nc(C(F)(F)F)c(/C=N/OC(=O)c2ccccc2)c1SCc1ccc(Cl)cc1 | inactive | 98.8 | 181 | inactive | 175 | inactive |
| CCOC(=O)c1cc2c(N)c(C(=O)c3ccc(Br)cc3)sc2[nH]c1=O | inactive | 29 | 69.1 | inactive | 145 | inactive |
| COc1cc(/C=N/NC(=O)CN(Cc2ccco2)S(=O)(=O)c2ccccc2)ccc1O | inactive | 32.8 | 46.1 | inactive | 104 | inactive |
| CC(=O)Nc1cccc(C#CC(=O)c2ccc([N+](=O)[O-])cc2)c1 | inactive | 39.8 | 178 | inactive | 104 | inactive |
| COc1cc2c(C)nc3c(c(C)nn3-c3ccccc3)c2cc1OC | inactive | 32.3 | 71.7 | inactive | 167 | inactive |
| Cn1c(SCCOc2ccccc2F)nc2ccccc2c1=O | inactive | 29.1 | 71.9 | inactive | 158 | inactive |
| COc1ccc(/C=N/NC(=O)c2ccncc2)cc1Cn1nc([N+](=O)[O-])c(Br)c1C | inactive | 38.6 | 75.7 | inactive | 144 | inactive |
| COc1ccc2nc(C)cc(SCC(=O)N/N=C/c3ccc(O)c(O)c3)c2c1 | inactive | 35 | 75.8 | inactive | 164 | inactive |
| COCCn1c(N)c(C(=O)Nc2sc3c(c2C(=O)OC)CCCC3)c2nc3ccccc3nc21 | inactive | 52 | 108 | inactive | 120 | inactive |
| Cc1cccc(CNc2ncccc2C(=O)O)c1 | inactive | 61.9 | 224 | inactive | 57 | inactive |
| COc1ccccc1Nc1nc(-c2c(C)nc3ncccn23)cs1 | inactive | 26.5 | 57.6 | inactive | 117 | inactive |
| COc1ccccc1C(=O)Nc1nc(-c2ccc3c(c2)OCCO3)cs1 | inactive | 28.6 | 77 | inactive | 216 | inactive |
| O=C(O)c1ccc(COc2cccc(Cl)c2)o1 | inactive | 60.1 | 87 | inactive | 32.8 | inactive |
| Cc1ccc(OCCn2cc(C(=O)O)c3ccccc32)cc1C | inactive | 60.4 | 85.4 | inactive | 32.5 | inactive |
| CCOc1cccc(-c2nn3c(-c4ccco4)nnc3s2)c1 | inactive | 32.7 | 71.3 | inactive | 164 | inactive |
| CN(C)S(=O)(=O)c1ccc(C(=O)NNc2nc(-c3ccccc3)c3cc(Br)ccc3n2)cc1 | inactive | 31.2 | 71.7 | inactive | 166 | inactive |
